From the supplement of paper PMC7695840

Experiments:
[1] = system: Staphylococcus aureus MW2 delta-mecA (mecA-); test: normalized GFP fluorescence (growth of mecA- strain) (fraction of control range); higher = more growth of mecA- strain; conditions: compound concentration: 150 uM; cefoxitin: subinhibitory; fluorescent label: GFP
Method in brief: (§1)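 Pre-induced S. aureus MW2 mecA+ (DsRed) and ΔmecA (GFP) cells were mixed 1:1 in LB with a daily-set subinhibitory cefoxitin dose. They were dispensed at 5 µL/well onto 150 μM compound (1.5% DMSO) in 1536-well plates, single replicate. Growth was 20 h at 37 °C, 90% humidity, unshaken, and DsRed (540/590) and GFP (485/520) were then read. Each channel was scaled per plate between the medians of the single-strain controls. Plates with high No Treatment ratios and rows with DsRed/GFP >10 were excluded.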

[2] = system: Staphylococcus aureus MW2 (mecA+); test: normalized DsRed fluorescence (growth of mecA+ strain) (fraction of control range); higher = more growth of mecA+ strain; conditions: compound concentration: 150 uM; cefoxitin: subinhibitory; fluorescent label: DsRed
Method in brief: as §1

SMILES | normalized GFP fluorescence [1] | normalized DsRed fluorescence [2]
CCc1nc(N)nc(N)c1-c1ccc(Cl)cc1 | 0.211 | 0.879
COc1cc(C)c(/C=C/C(C)=C/C=C/C(C)=C/C(=O)O)c(C)c1C [Acitretin] | 0.0102 | 0.289
Cc1nc(C)c(Cl)c(O)c1Cl | 0.341 | 0.741
CN(C)CCc1c[nH]c2ccc(Cn3cncn3)cc12 | 0.425 | 0.751
Cc1cc(C(C)(C)C)cc(C)c1CC1=NCCN1 | 0.345 | 0.52
CN(C)CCC=C1c2ccccc2C=Cc2ccccc21 | 0.0981 | 1.21
Nc1ccn(C[C@@H](CO)OCP(=O)(O)O)c(=O)n1 [Cidofovir (Vistide)] | 0.408 | 0.568
O=C1c2c(O)ccc(O)c2C(=O)c2c(NCCNCCO)ccc(NCCNCCO)c21 | 0.184 | 1.12
COc1ccc([C@@H]2Sc3ccccc3N(CCN(C)C)C(=O)[C@@H]2OC(C)=O)cc1 | 0.124 | 0.612
CN/C(=N\CCSCc1nc[nH]c1C)NC#N | 0.567 | 1.05
OC[C@H]1O[C@@H](c2ccc(Cl)c(Cc3ccc(O[C@H]4CCOC4)cc3)c2)[C@H](O)[C@@H](O)[C@@H]1O | 0.499 | 0.698
CN1CCC(=C2c3ccccc3CCc3cccnc32)CC1 | 0.396 | 0.798
CN1CCC(=C2c3ccccc3C=Cc3ccccc32)CC1 | 0.0037 | 1.31
O=C([O-])C(O)[C@H](O)[C@@H](O)[C@H](O)[C@H](O)CO.O=C([O-])C(O)[C@H](O)[C@@H](O)[C@H](O)[C@H](O)CO.[Ca+2] (stereo not given in full) | 0.35 | 0.718
CC[C@@H](CO)NCCN[C@@H](CC)CO | 0.377 | 0.991
